Assay results as given in PMC9838217, “Structure of SALL4 zinc finger domain reveals link between AT-rich DNA binding and Okihiro syndrome”.
Where a chain is given by its changes, count along the chain named.

Molecular target: T1, SALL4 ZFC4 R900W (HT-SELEX) (Mus musculus, UniProt Q8BX22 870-940, R900W)
T1 sequence: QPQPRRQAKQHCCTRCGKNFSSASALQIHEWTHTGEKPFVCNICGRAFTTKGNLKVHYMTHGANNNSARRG
Experiment: HT-SELEX; high values mean tight binding
Settings: protein: recombinant; vector His6-GST; dsDNA, one strand shown
Summary of the method: (§1)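 Binding signal is defined as the fold change of each canonical k-mer's read fraction versus the initial random library. Selections used 1 µg of purified recombinant mouse SALL4 zinc finger cluster 4 (residues 870–940) with library DNA (1.5 µg first cycle, 200 ng later) in 100 µl of 10 mM Tris–HCl pH 7.5, 50 mM NaCl, poly(dI-dC) and DTT, for 10 min at room temperature, followed by Ni2+ bead capture, washing and PCR. Up to 6 such cycles were run in triplicate before MiSeq sequencing and 6-mer scanning.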

Compared with CGCCCC, CGGTGC is higher in binding signal: 0.0728 ± 0.00775 fold-change vs cycle 0 for the first, 0.129 ± 0.00419 fold-change vs cycle 0 for the second.

Compared with GTCGAC, GCAGCA is lower in binding signal: 0.301 ± 0.0134 fold-change vs cycle 0 for the first, 0.247 ± 0.0238 fold-change vs cycle 0 for the second.

Compared with AAGGGC, GCGCCA is lower in binding signal: 0.343 ± 0.00573 fold-change vs cycle 0 for the first, 0.0557 ± 0.0063 fold-change vs cycle 0 for the second.

Going from CGCATC to GATGCC, the binding signal rises from 0.304 ± 0.00796 fold-change vs cycle 0 to 0.3346 ± 0.00318 fold-change vs cycle 0.

Going from AAGCGC to CCCTGC, the binding signal rises from 0.162 ± 0.0133 fold-change vs cycle 0 to 0.219 ± 0.0265 fold-change vs cycle 0.

Compared with GTCGGA, CGATGC is lower in binding signal: 0.35 ± 0.00494 fold-change vs cycle 0 for the first, 0.312 ± 0.0118 fold-change vs cycle 0 for the second.

Compared with AGTCGG, CAGCGC is lower in binding signal: 0.367 ± 0.00833 fold-change vs cycle 0 for the first, 0.0744 ± 0.00642 fold-change vs cycle 0 for the second.

Going from CAACGC to CCGCTA, the binding signal rises from 0.263 ± 0.00747 fold-change vs cycle 0 to 0.299 ± 0.0278 fold-change vs cycle 0.

First: ATGCGC
Second: AGGGGC
The binding signal of the first is lower: 0.153 ± 0.00714 fold-change vs cycle 0 for the first, 0.195 ± 0.00634 fold-change vs cycle 0 for the second.

ATCCGC and GGCCTA are within error of each other in binding signal: 0.279 ± 0.016 fold-change vs cycle 0 for the first, 0.299 ± 0.00892 fold-change vs cycle 0 for the second.

First: ACTCGC
Second: AGCCGA
The binding signal of the first is higher: 0.3364 ± 0.000841 fold-change vs cycle 0 for the first, 0.263 ± 0.0162 fold-change vs cycle 0 for the second.

Compared with ACCGAC, GCGGTA is lower in binding signal: 0.345 ± 0.0112 fold-change vs cycle 0 for the first, 0.271 ± 0.0135 fold-change vs cycle 0 for the second.

First: CTGTGC
Second: CCGGCA
The binding signal of the first is higher: 0.34 ± 0.0263 fold-change vs cycle 0 for the first, 0.108 ± 0.00217 fold-change vs cycle 0 for the second.

Going from GACCGC to AGCCCA, the binding signal rises from 0.124 ± 0.0133 fold-change vs cycle 0 to 0.323 ± 0.00919 fold-change vs cycle 0.

Compared with CACCGC, CCACGG is higher in binding signal: 0.132 ± 0.00669 fold-change vs cycle 0 for the first, 0.219 ± 0.0185 fold-change vs cycle 0 for the second.

TGGCCA and CCGGAG are within error of each other in binding signal: 0.236 ± 0.00832 fold-change vs cycle 0 for the first, 0.255 ± 0.0305 fold-change vs cycle 0 for the second.

Going from CGGCGA to GACGCC, the binding signal rises from 0.077 ± 0.0153 fold-change vs cycle 0 to 0.116 ± 0.00704 fold-change vs cycle 0.

AGAGCG and CGATCG are within error of each other in binding signal: 0.324 ± 0.0123 fold-change vs cycle 0 for the first, 0.329 ± 0.0324 fold-change vs cycle 0 for the second.

Going from CGCGAA to AGAATA, the binding signal rises from 0.201 ± 0.0239 fold-change vs cycle 0 to 2.17 ± 0.0929 fold-change vs cycle 0.

Going from AAGGCC to GTGGCA, the binding signal falls from 0.32 ± 0.0161 fold-change vs cycle 0 to 0.276 ± 0.00829 fold-change vs cycle 0.

Molecular target: T2, SALL4 ZFC4 G921D (HT-SELEX) (Mus musculus, UniProt Q8BX22 870-940, G921D)
T2 sequence: T1 sequence with W31R, G52D
Experiment: HT-SELEX; high values mean tight binding
Settings: protein: recombinant; vector His6-GST; dsDNA, one strand shown
Summary of the method: as §1

CGCCCC and CGGTGC are within error of each other in binding signal: 0.173 ± 0.0648 fold-change vs cycle 0 for the first, 0.238 ± 0.0719 fold-change vs cycle 0 for the second.

GTCGAC and GCAGCA are within error of each other in binding signal: 0.452 ± 0.0612 fold-change vs cycle 0 for the first, 0.368 ± 0.0645 fold-change vs cycle 0 for the second.

Going from AAGGGC to GCGCCA, the binding signal falls from 0.488 ± 0.064 fold-change vs cycle 0 to 0.143 ± 0.0639 fold-change vs cycle 0.

CGCATC and GATGCC are within error of each other in binding signal: 0.441 ± 0.0726 fold-change vs cycle 0 for the first, 0.49 ± 0.0663 fold-change vs cycle 0 for the second.

AAGCGC and CCCTGC are within error of each other in binding signal: 0.302 ± 0.0877 fold-change vs cycle 0 for the first, 0.323 ± 0.0875 fold-change vs cycle 0 for the second.

GTCGGA and CGATGC are within error of each other in binding signal: 0.501 ± 0.0597 fold-change vs cycle 0 for the first, 0.454 ± 0.0801 fold-change vs cycle 0 for the second.

Going from AGTCGG to CAGCGC, the binding signal falls from 0.499 ± 0.0416 fold-change vs cycle 0 to 0.177 ± 0.0788 fold-change vs cycle 0.

CAACGC and CCGCTA are within error of each other in binding signal: 0.409 ± 0.0649 fold-change vs cycle 0 for the first, 0.434 ± 0.0518 fold-change vs cycle 0 for the second.

ATGCGC and AGGGGC are within error of each other in binding signal: 0.28 ± 0.0818 fold-change vs cycle 0 for the first, 0.332 ± 0.0629 fold-change vs cycle 0 for the second.

ATCCGC and GGCCTA are within error of each other in binding signal: 0.426 ± 0.0842 fold-change vs cycle 0 for the first, 0.443 ± 0.0788 fold-change vs cycle 0 for the second.

ACTCGC and AGCCGA are within error of each other in binding signal: 0.463 ± 0.0712 fold-change vs cycle 0 for the first, 0.384 ± 0.065 fold-change vs cycle 0 for the second.

ACCGAC and GCGGTA are within error of each other in binding signal: 0.497 ± 0.0584 fold-change vs cycle 0 for the first, 0.391 ± 0.0556 fold-change vs cycle 0 for the second.

Compared with CTGTGC, CCGGCA is lower in binding signal: 0.471 ± 0.046 fold-change vs cycle 0 for the first, 0.221 ± 0.0662 fold-change vs cycle 0 for the second.

Going from GACCGC to AGCCCA, the binding signal rises from 0.245 ± 0.0713 fold-change vs cycle 0 to 0.465 ± 0.0703 fold-change vs cycle 0.

CACCGC and CCACGG are within error of each other in binding signal: 0.239 ± 0.0797 fold-change vs cycle 0 for the first, 0.334 ± 0.0695 fold-change vs cycle 0 for the second.

TGGCCA and CCGGAG are within error of each other in binding signal: 0.386 ± 0.0718 fold-change vs cycle 0 for the first, 0.352 ± 0.0596 fold-change vs cycle 0 for the second.

CGGCGA and GACGCC are within error of each other in binding signal: 0.177 ± 0.0705 fold-change vs cycle 0 for the first, 0.225 ± 0.0674 fold-change vs cycle 0 for the second.

AGAGCG and CGATCG are within error of each other in binding signal: 0.489 ± 0.067 fold-change vs cycle 0 for the first, 0.53 ± 0.115 fold-change vs cycle 0 for the second.

Compared with CGCGAA, AGAATA is higher in binding signal: 0.315 ± 0.0749 fold-change vs cycle 0 for the first, 1.84 ± 0.188 fold-change vs cycle 0 for the second.

AAGGCC and GTGGCA are within error of each other in binding signal: 0.435 ± 0.0818 fold-change vs cycle 0 for the first, 0.424 ± 0.0569 fold-change vs cycle 0 for the second.
